{"source": "PubChem BioAssay AID2314", "about": "(National Center for Advancing Translational Sciences (NCATS), 2010)", "note": "About 37,000 (12%) of roughly 300,000 compounds were called active. Shown is part of a subset that was picked to be rich in actives. Values without a mark were called inactive. No stated cut-off is given here; in the data, active means max response mostly above about 13% (no sharp cut-off); inactive means mostly below about 14%.", "data": [{"experiment": "Cycloheximide Counterscreen for Small Molecule Inhibitors of Shiga Toxin; further: read at 38.3 µM for the half of the compounds with a filed dose; 0% is about no effect", "settings": "cell reporter, cycloheximide protein synthesis inhibition counterscreen; hits give high values", "values": [{"smiles": "C=CCn1c(C)cc(C2=NNC(=NCC)SC2)c1C", "max response": "-12%"}, {"smiles": "COc1ccccc1C(=O)N/C(=C/c1ccc2c(c1)OCO2)C(=O)Nc1cccc(C(=O)O)c1", "max response": "-2.49%"}, {"smiles": "Cc1nnc2sc(-c3ccco3)nn12", "max response": "-2.36%"}, {"smiles": "C/C(=N/Nc1nc(-c2ccccc2)c(CC(=O)O)s1)c1ccccc1", "max response": "35% (active)"}, {"smiles": "CCOc1ccc2nc(N(CCCN(C)C)C(=O)c3ccc(C(=O)c4ccccc4)cc3)sc2c1", "max response": "-2.35%"}, {"smiles": "CCc1cccc(C)c1NS(=O)(=O)c1c(C)nc2sccn2c1=O", "max response": "-1.71%"}, {"smiles": "O=C(NCc1ccccc1Cl)C1CCCO1", "note": "(stereo unspecified)", "max response": "-1.7%"}, {"smiles": "CCOC(=O)C1(CCOc2ccccc2)CCN(Cc2ccc(C#CCCO)cc2)CC1", "max response": "-3.24%"}, {"smiles": "COc1ccc(C(CNC(=O)c2ccc(S(=O)(=O)Nc3ccccc3F)cc2)N(C)C)cc1", "note": "(stereo unspecified)", "max response": "-6%"}, {"smiles": "C=CCNc1nc(C)nc(OC)n1", "max response": "-3.36%"}, {"smiles": "CSc1cccc(NC(=O)CSc2ccccc2)c1", "max response": "39.6% (active)"}, {"smiles": "CCC(NC(=O)c1ccccc1NC(=O)c1ccccc1)C(=O)NNC(=O)CSc1nc2ccccc2o1", "note": "(stereo unspecified)", "max response": "16.5% (active)"}, {"smiles": "CC(=O)C1=C(O)C(=O)N(c2ccc(Br)cc2)C1c1ccc([N+](=O)[O-])cc1", "note": "(stereo unspecified)", "max response": "-1.92%"}, {"smiles": "CCc1c(C)sc(NC(=O)c2ccc(Br)o2)c1C(=O)OC", "max response": "5.7%"}, {"smiles": "O=C(O)c1ccc(-n2nc(-c3ccccc3)c3ccccc3c2=O)cc1", "max response": "15%"}, {"smiles": "Cc1nc2ccccc2c(=O)n1NC(=O)c1ccc(Cl)c([N+](=O)[O-])c1", "max response": "-5.07%"}, {"smiles": "CC(Oc1ccccc1)C(=O)Nc1c2c(nn1-c1ccccc1)CS(=O)C2", "note": "(stereo unspecified)", "max response": "-2.14%"}, {"smiles": "CCCn1c2ccccc2c2cnn(CC(=O)NCCCN3CCCCC3CC)c(=O)c21", "note": "(stereo unspecified)", "max response": "-4.88%"}, {"smiles": "COc1ccc(-n2cnnc2SCC(=O)Nc2cccc(S(N)(=O)=O)c2)cc1", "max response": "-5.17%"}, {"smiles": "CCOC(=O)CC1COCCN1C(=O)c1cc(COc2ccc(F)c(F)c2)on1", "note": "(stereo unspecified)", "max response": "38.7% (active)"}, {"smiles": "COc1ccccc1/C=C/C(=O)NC(=S)N1CCOCC1", "max response": "47.7% (active)"}, {"smiles": "CCc1ccccc1NC(=O)c1ccc2c(c1)CCN2S(C)(=O)=O", "max response": "-1.1%"}, {"smiles": "Cc1nc(NC(=O)c2ccc3c(c2)OCCO3)ccc1Br", "max response": "57.9% (active)"}, {"smiles": "O=C(NCCCN1CCOCC1)C1CCCN(S(=O)(=O)N2CCCCC2)C1", "note": "(stereo unspecified)", "max response": "7.19%"}, {"smiles": "CCSc1nnc(NC(=O)c2ccc(C)cc2)s1", "max response": "32.4% (active)"}, {"smiles": "CC(CN1CCOCC1)OC(=O)c1ccc(Cl)cc1Cl", "note": "(stereo unspecified)", "max response": "20.3%"}, {"smiles": "NS(=O)(=O)c1ccc(NC(=S)NNC(=O)c2cccs2)cc1", "max response": "29.3% (active)"}, {"smiles": "C/C(=N/NC(=O)c1cc(Cl)ccc1O)C12CC3CC(CC(C3)C1)C2", "max response": "18.4%"}, {"smiles": "CCOCCCN1C(=O)C2C(C(=O)Nc3ccc(OCC)cc3)C3C=CC2(O3)C1C(=O)NC1CCCCC1", "note": "(stereo unspecified)", "max response": "-3.23%"}, {"smiles": "COc1ccc(C2C(C(C)=O)=C(O)C(=O)N2c2nccs2)cc1", "note": "(stereo unspecified)", "max response": "-3.41%"}, {"smiles": "O=C(Nc1nnc(Cc2ccc(Cl)cc2)s1)c1cccnc1", "max response": "1.24%"}, {"smiles": "Cn1nnnc1-c1cc(Cl)cc(Cl)c1", "max response": "1.2%"}, {"smiles": "COc1ncnc2sc3c(c12)CCCC3", "max response": "-0.884%"}, {"smiles": "CC(=O)Nc1ccc(S(=O)(=O)N(C)CC(=O)NCCC2=CCCCC2)cc1", "max response": "8.71%"}, {"smiles": "CC1CN(C(=O)CCC(=O)NCc2cccnc2)c2ccccc2O1", "note": "(stereo unspecified)", "max response": "0.76%"}, {"smiles": "O=C(Cc1ccc(Cl)c(Cl)c1)Nc1ccc(SC(F)F)cc1", "max response": "32.1% (active)"}, {"smiles": "O=C(CN1CCSCC1)N/N=C/c1ccc(Cl)cc1", "max response": "11.3%"}, {"smiles": "N#C/C(C(=S)Nc1ccccc1)=C1/NN=C(N2CCOCC2)N1c1ccccc1", "max response": "0.28%"}, {"smiles": "COc1cccc(-c2nc3ccc(N4CCN(C)CC4)cc3[nH]2)c1", "max response": "-9.87%"}, {"smiles": "CCOC(=O)c1ccc(NC(=O)Cc2cccs2)cc1", "max response": "33% (active)"}, {"smiles": "COc1ccc(C/C(C)=N/NC(=O)c2ccncc2)cc1", "max response": "3.76%"}, {"smiles": "COc1ccc(N(C)C(=O)CCS(=O)(=O)c2cccc3nsnc23)cc1", "max response": "3.71%"}, {"smiles": "Cc1cc(C)nc(-n2nc(C)cc2NC(=O)c2ccc(F)cc2F)n1", "max response": "-3.69%"}, {"smiles": "O=C(Oc1cccc(N2C(=O)C3C4c5ccccc5C(c5ccccc54)C3C2=O)c1)c1ccco1", "note": "(stereo unspecified)", "max response": "-4.24%"}, {"smiles": "CCN(CC)c1ccc(C(=O)N/N=C(\\C)c2cccc(OC)c2)cc1", "max response": "-2.4%"}, {"smiles": "CN(CC(=O)Nc1c(Cl)cccc1Cl)C(=O)c1ccncc1", "max response": "-0.763%"}, {"smiles": "COc1ccc2oc(=O)c(C(=O)N3CCCC3)cc2c1", "max response": "-2.74%"}, {"smiles": "CC(=O)N(C)c1ccc(NC(=O)Nc2cccc3ccccc23)cc1", "max response": "33% (active)"}, {"smiles": "Cc1cccc(CN2CCC(n3nccc3NC(=O)c3ccccc3C)CC2)n1", "max response": "2.27%"}, {"smiles": "COC(=O)C1=C(C)N(C(C)c2ccccc2)C(=O)/C1=C\\c1ccco1", "note": "(stereo unspecified)", "max response": "12.5%"}, {"smiles": "Cc1ccccc1CNC(=O)CCC(=O)N1Cc2ccccc2Oc2ncccc21", "max response": "-2.36%"}, {"smiles": "O=C(NCc1nnc(SCC(=O)N2CCCCCC2)o1)c1ccc(F)cc1", "max response": "-0.334%"}, {"smiles": "CCn1cc(CN2CCC(C(=O)Nc3cccc(-c4cccc(Cl)c4)c3)CC2)cn1", "max response": "-10.1%"}, {"smiles": "CCOC(=O)CNc1nc2ccccc2n2c(C)nnc12", "max response": "7.6%"}, {"smiles": "CCn1cc(CN2CCN(CC(C)(C)C)C(CCO)C2)c2ccccc21", "note": "(stereo unspecified)", "max response": "-2.82%"}, {"smiles": "CCc1nn(CC(=O)N2CCN(CC)CC2)c(=O)c2cccn12", "max response": "-0.288%"}, {"smiles": "CC(=O)c1ccc(S(=O)(=O)N2CCC3(CC2)OCCO3)cc1", "max response": "-6.29%"}, {"smiles": "CC(CC(=O)N1CCN(S(=O)(=O)c2ccccc2)CC1)n1cncn1", "note": "(stereo unspecified)", "max response": "-1.89%"}, {"smiles": "COc1ccccc1N1CCN(C(=O)c2ccc(NC3=NC4CS(=O)(=O)CC4S3)cc2)CC1", "note": "(stereo unspecified)", "max response": "6.59%"}, {"smiles": "COC(=O)C1CCCCN1C(=O)c1ccc(OC2CCN(C(C)=O)CC2)c(OC)c1", "note": "(stereo unspecified)", "max response": "-4.09%"}, {"smiles": "CCC1(C(=O)c2ccccc2)C(c2cccc([N+](=O)[O-])c2)C1(C(=O)OC)C(=O)OC", "note": "(stereo unspecified)", "max response": "-5.04%"}, {"smiles": "O=C(C1CCN(S(=O)(=O)c2ccc(Br)s2)CC1)N1CCN(C2CCCCC2)CC1", "max response": "3.94%"}, {"smiles": "COc1ccc(C)cc1Nc1nc(C)nc2c1oc1ccccc12", "max response": "-2.13%"}, {"smiles": "CN1CCN(C(=O)CCc2nc(-c3ccc(Cl)cc3)no2)CC1", "max response": "7.26%"}, {"smiles": "c1ccc2sc(C3CCCNC3)nc2c1", "note": "(stereo unspecified)", "max response": "30.8% (active)"}, {"smiles": "CCCOc1ccc(/C=N/NC(=O)C2CC2)c(OCCC)c1", "max response": "1.32%"}, {"smiles": "Cc1ccc(NC(=O)c2nc[nH]c2C(=O)N[C@@H](CCCCNC(=O)OC(C)(C)C)C(=O)OC(C)(C)C)cc1", "max response": "-3.36%"}, {"smiles": "COc1ccccc1CC(=O)Nc1ccc(S(=O)(=O)N2CCCC2)cc1", "max response": "-4.23%"}, {"smiles": "COc1cc(NC(=O)C2CC(c3ccccc3O)=NO2)c(OC)cc1Cl", "note": "(stereo unspecified)", "max response": "-1.7%"}, {"smiles": "CC(CCc1ccc(O)cc1)NCc1ccc(Cl)cc1Cl", "note": "(stereo unspecified)", "max response": "0.267%"}, {"smiles": "CC(NS(=O)(=O)c1ccc(OCC(=O)N2CCCC2)cc1)c1ccccc1", "note": "(stereo unspecified)", "max response": "-1.86%"}, {"smiles": "c1ccc(CN2CCC(N=C3NN=C(c4ccc5c(c4)OCCO5)CS3)CC2)cc1", "max response": "32.2% (active)"}, {"smiles": "Cc1ccccc1/[N+]([O-])=C/c1ccncc1", "max response": "9.27%"}, {"smiles": "CC1Cc2ccccc2N1C(=O)CSc1nc2ccccc2o1", "note": "(stereo unspecified)", "max response": "42.4% (active)"}, {"smiles": "C/C(=N\\NC(=O)c1cccc([N+](=O)[O-])c1)c1cccnc1", "max response": "11.9%"}, {"smiles": "Cc1cccc(N2CCN(C(=O)/C=C/c3ccco3)CC2)c1C", "max response": "15.1% (active)"}, {"smiles": "N#Cc1cccc(CN2CCC(=O)N(CCO)CC2)c1", "max response": "-1.61%"}, {"smiles": "COC(=O)c1ccc(NC(=S)Nc2cccc(C)n2)cc1", "max response": "10.2%"}, {"smiles": "Cc1oc2nc(SCC(=O)Nc3ccc(S(N)(=O)=O)cc3)nc(NC(=O)c3ccccc3)c2c1C", "max response": "-2.02%"}, {"smiles": "CCOC(=O)CN1C(=O)C(=O)c2cc(C)ccc21", "max response": "-1.86%"}, {"smiles": "O=C1Cc2ccccc2Sc2ccc(Cl)cc21", "max response": "7.71%"}, {"smiles": "Cc1cccc(C(=O)NNC(=O)c2cccc([N+](=O)[O-])c2)c1", "max response": "0.787%"}, {"smiles": "CC[C@H](C)[C@H](NC(=O)[C@H](CCCNC(=N)N)NC(=O)[C@H](CCCNC(=N)N)NC(=O)[C@H](CC(C)C)NC(=O)[C@H](Cc1ccccc1)NC(=O)CNC(=O)CNC(=O)[C@@H](N)Cc1ccc(O)cc1)C(=O)N[C@@H](CCCNC(=N)N)C(=O)N1CCC[C@H]1C(=O)N[C@@H](CCCCN)C(=O)N[C@@H](CC(C)C)C(=O)N[C@@H](CCCCN)C(=O)N[C@@H](Cc1c[nH]c2ccccc12)C(=O)N[C@@H](CC(=O)O)C(=O)N[C@@H](CC(N)=O)C(=O)N[C@@H](CCC(N)=O)C(=O)O", "max response": "-3.93%"}, {"smiles": "CCCCNC(=S)NNC(=O)c1cc(C)on1", "max response": "-1.9%"}, {"smiles": "C/C(=C\\C(=O)c1ccc(Br)cc1)N1CCCCC1", "max response": "-3.58%"}, {"smiles": "O=C(O)/C(=C/c1cccnc1)NC(=O)c1ccccc1", "max response": "0.766%"}, {"smiles": "COc1ccc(-c2ocnc2C(=O)Nc2ccc3c(c2)CCC3)cc1", "max response": "-4.1%"}, {"smiles": "Cc1ccc(S(=O)(=O)N2CCN(C(=O)CSc3cc(C)ccc3C)CC2)c(C)c1", "max response": "12.6%"}, {"smiles": "O=C(Nc1sc2c(c1-c1nc3ccccc3[nH]1)CCCC2)C1CC1", "max response": "16.7%"}, {"smiles": "COc1ccc(-n2nc(C(=O)NCC(=O)N3CCN(c4ccccc4OC)CC3)c3ccccc3c2=O)c(OC)c1", "max response": "24.9% (active)"}, {"smiles": "O=C(NC1CCCC1)C(c1c(F)cccc1Cl)N(C(=O)c1csnn1)C1CC1", "note": "(stereo unspecified)", "max response": "-1.83%"}]}]}
